Values joined by “and” are separate entries in the source; they are usually repeats but may differ in a detail not shown here. Equal values may be shown once. Inconclusive results are not listed. Values without a mark were called inactive. Active and inactive are the calls of the source. Calls come from the whole dose curve.

For experiment [1], the target named is Bile acid receptor (Homo sapiens) (UniProt Q96RI1). As to the kind of experiment: qHTS assay for small molecule agonists of farnesoid X receptor signaling (AID 588527).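 Note: series mostly up to about 77 µM; 0% = vehicle basal and 100% = reference agonist.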 As to conditions: HEK293T FXR-UAS-bla, beta-lactamase ratio, 16 h; activation: hits give high values. In a few lines:
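FXR-UAS-bla HEK293T cells (10% dialyzed FBS) preincubated 5-7 h at 37 C, then compounds at up to 92 uM for 16 h at 37 C. CCF4 beta-lactamase read-out after 2 h RT. Normalized to chenodeoxycholic acid (100 uM) and DMSO; Hill fit gave EC50 and efficacy.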
Background: In qHTS, concentration-response curves come from the screen itself.

Experiment [2] concerns the target Peroxisome proliferator-activated receptor delta (Homo sapiens) (UniProt Q03181). The experiment in a line: qHTS assay for small molecule agonists of peroxisome proliferator-activated receptor delta signaling (AID 588534).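 Note: 0% = DMSO basal wells and 100% = positive control agonist at 10 µM.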 Summed up: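 Titration series tested in agonist mode on beta-lactamase reporter cells; 18 hrs at 37 C after a 5 hr pre-incubation. Readout: CCF4 fluorescence, 2 hrs RT. Hill equation gives EC50 and maximal response.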

Sequence of Bile acid receptor (Homo sapiens) (Q96RI1 whole entry, looked up): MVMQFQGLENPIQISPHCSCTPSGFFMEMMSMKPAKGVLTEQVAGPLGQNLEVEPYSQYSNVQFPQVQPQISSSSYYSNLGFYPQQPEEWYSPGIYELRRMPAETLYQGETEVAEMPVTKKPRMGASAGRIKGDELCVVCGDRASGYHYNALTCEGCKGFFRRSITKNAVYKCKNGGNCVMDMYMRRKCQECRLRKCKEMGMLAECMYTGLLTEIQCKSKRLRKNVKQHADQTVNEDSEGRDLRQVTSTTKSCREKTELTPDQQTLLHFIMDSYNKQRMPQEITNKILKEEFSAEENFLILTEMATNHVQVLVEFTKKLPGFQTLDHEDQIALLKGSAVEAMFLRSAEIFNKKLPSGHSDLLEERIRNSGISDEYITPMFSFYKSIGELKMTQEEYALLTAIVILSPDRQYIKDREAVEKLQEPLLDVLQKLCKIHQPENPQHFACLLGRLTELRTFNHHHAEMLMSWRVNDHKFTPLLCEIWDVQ
Sequence of Peroxisome proliferator-activated receptor delta (Homo sapiens) (Q03181 whole entry, looked up): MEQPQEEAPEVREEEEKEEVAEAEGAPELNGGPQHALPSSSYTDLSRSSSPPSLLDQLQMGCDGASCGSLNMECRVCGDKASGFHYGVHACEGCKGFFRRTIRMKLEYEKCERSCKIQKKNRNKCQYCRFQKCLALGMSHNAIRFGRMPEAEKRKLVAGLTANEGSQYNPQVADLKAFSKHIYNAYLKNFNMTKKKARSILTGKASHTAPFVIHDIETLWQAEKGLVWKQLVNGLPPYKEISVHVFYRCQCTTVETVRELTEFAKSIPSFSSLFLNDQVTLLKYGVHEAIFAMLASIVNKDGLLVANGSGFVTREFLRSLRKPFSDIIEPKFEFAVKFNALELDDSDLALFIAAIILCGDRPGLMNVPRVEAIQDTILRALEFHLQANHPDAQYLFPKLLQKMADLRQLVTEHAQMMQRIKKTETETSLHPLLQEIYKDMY

Regarding `CCCCO`, in experiment [1], the activation is 0.769% and 0.512%. Further, the compound was called inactive in experiment [2].

Regarding `C=C(C)C1CC=C(C)C(OC(C)=O)C1` (stereo unspecified), in experiment [1], the activation is -0.422%. Besides, in experiment [2], the call was inactive.

Take `CCCCOCC(C)OCC(C)O` (stereo unspecified): the activation in experiment [1] is 5.12%. Further, the result in experiment [2] was inactive.

For the compound `CCc1c(C(=O)O)c(=O)cnn1-c1ccc(Cl)cc1`, in experiment [1], the activation is 1.28%. Also, the compound was called inactive in experiment [2].

In the case of `CCCCCCCCOC(=O)c1cc(O)c(O)c(O)c1`, the activation in experiment [1] is 5.29%. In experiment [2], the call was inactive.

Regarding `COC(=O)CCCCC(=O)OC`, the activation in experiment [1] is -2.8% and 3.47% and -2.74%. Moreover, in experiment [2], the compound was classed as inactive.

Consider `CCCCC(CC)COC(=O)c1ccc(C(=O)OCC(CC)CCCC)cc1` (stereo unspecified), for which the activation in experiment [1] is 2.72%. Further, the result in experiment [2] was inactive.

Consider `C=Cc1ccccc1C=C`, for which the activation in experiment [1] is -0.167%. Further, the result in experiment [2] was inactive.

On to `O=[N+]([O-])c1cccc(Cl)c1Cl`, for which, in experiment [1], the activation is -2.65% and -2.56%. Besides, in experiment [2], the compound was called inactive.

Turning to `CC(COCC(C)OC(=O)c1ccccc1)OC(=O)c1ccccc1` (stereo unspecified), in experiment [1], the activation is 3.09%. The compound was classed as inactive in experiment [2].

Regarding `Nc1cc(Cl)nc(C(=O)O)c1Cl`, in experiment [1], the activation was -2.93%. For the same compound, in experiment [2], the outcome was inactive.

Consider `Cc1c(C(=O)O)cccc1[N+](=O)[O-]`, for which the activation in experiment [1] was -2.92%. Further, the compound was classed as inactive in experiment [2].

In the case of `CC(C)(C)c1ccc(C(=O)O)cc1`, in experiment [1], the activation is -9.49%. The call in experiment [2] was inactive.

Turning to `O=C(OCCOCCOC(=O)c1ccccc1)c1ccccc1`, in experiment [1], the activation is -0.568%. Also, the result in experiment [2] was inactive.

In the case of `CCC(C)O` (stereo unspecified), in experiment [1], the activation was 0.0237%. Besides, the call in experiment [2] was inactive.

`Nc1cc(Cl)c([N+](=O)[O-])cc1O`: the activation in experiment [1] is -1.43%. Further, in experiment [2], the compound was called inactive.

For `C[Si](C)(Cl)[Si](C)(C)Cl`, the activation in experiment [1] was 0.0904%. Moreover, the result in experiment [2] was inactive.

With `Nc1cccc(O)c1`, the activation in experiment [1] was -1.81%. Moreover, in experiment [2], the result was inactive.

On to `C=CC(=O)NC(C)C`, for which the activation in experiment [1] is -0.191%. Besides, the outcome in experiment [2] was inactive.

As to `CCNc1ccccc1`, the activation in experiment [1] was -3.11%. Besides, the outcome in experiment [2] was inactive.

Take `Cn1c(=O)[nH]c(=O)n(C2CCC(O)CC2)c1=O` (stereo unspecified): in experiment [1], the activation is -4.56%. The compound was classed as inactive in experiment [2].

Turning to `CN=C(N)NCC1CCOC1` (stereo unspecified), in experiment [1], the activation was -3.33% and 1.46%. Moreover, in experiment [2], the outcome was inactive.

With `NC(=O)Cc1cccc2ccccc12`, the activation in experiment [1] was 0.544%. In addition, the compound was classed as inactive in experiment [2].

For the compound `COC(=O)c1ccccc1S(=O)(=O)NC(=O)Nc1nc(OC(F)F)cc(OC(F)F)n1`, the activation in experiment [1] was 2.12%. Also, the compound was called inactive in experiment [2].

In the case of `Cl[Si](Cl)(Cl)c1ccccc1`, in experiment [1], the activation is 0.575%. Further, in experiment [2], the compound was classed as inactive.

Turning to `CCCCC(CC)CNCC(CC)CCCC` (stereo unspecified), in experiment [1], the activation is -2.36%. Also, the outcome in experiment [2] was inactive.

On to `COC(=O)c1ccc(CNS(C)(=O)=O)cc1S(=O)(=O)NC(=O)Nc1nc(OC)cc(OC)n1`, for which, in experiment [1], the activation was -2.61%. Besides, the outcome in experiment [2] was inactive.

On to `CC(C)Cc1nccs1`, for which the activation in experiment [1] was -0.154%. In addition, the compound was classed as inactive in experiment [2].

For `O=C1C=CCCC1`, in experiment [1], the activation is -1.48%. Besides, the outcome in experiment [2] was inactive.

For the compound `Cc1ccc(N)c(S(=O)(=O)O)c1`, the activation in experiment [1] was 4.47%. Also, the compound was called inactive in experiment [2].

With `C#CCOC(=O)[C@@H](C)Oc1ccc(Oc2ncc(Cl)cc2F)cc1`, the activation in experiment [1] was -1.83%. Moreover, the compound was called inactive in experiment [2].

For `CCN(Cc1cccc(S(=O)(=O)O)c1)c1ccc(C(=C2C=CC(=[N+](CC)Cc3cccc(S(=O)(=O)O)c3)C=C2)c2ccccc2S(=O)(=O)[O-])cc1`, the activation in experiment [1] was -1.6%. In addition, in experiment [2], the outcome was inactive.

In the case of `CCCCCCCCCc1ccccc1`, the activation in experiment [1] was 2.7%. Moreover, the result in experiment [2] was inactive.

As to `O=C1OC(O)C(C(Cl)Cl)=C1Cl` (stereo unspecified), the activation in experiment [1] was 16.6%. Besides, in experiment [2], the compound was classed as inactive.

In the case of `Nc1ncnc2c1ncn2[C@H]1CC[C@@H](CO)O1`, in experiment [1], the activation is 0.029% and -3.36%. In addition, the result in experiment [2] was inactive.

Take `Cc1ccc2oc(=O)ccc2c1`: the activation in experiment [1] is 0.64% and 1.95%. Further, the call in experiment [2] was inactive.

As to `N#CC1(O)CCCCC1`, the activation in experiment [1] is -2.07%. In addition, in experiment [2], the compound was called inactive.

For `Clc1ccc(Cl)c(Cl)c1Cl`, the activation in experiment [1] is 1.31% and 2.13%. For the same compound, the compound was called inactive in experiment [2].

Consider `C1COC1`, for which, in experiment [1], the activation was -2.57%. Besides, the result in experiment [2] was inactive.

As to `CCOC(=O)NCCOc1ccc(Oc2ccccc2)cc1`, the activation in experiment [1] was 2.99%. Besides, in experiment [2], the compound was classed as inactive.

For the compound `CC(CCC(=O)O)(c1ccc(O)cc1)c1ccc(O)cc1`, the activation in experiment [1] was -2.09% and 0.383%. In addition, the result in experiment [2] was inactive.

As for `CC1(C)CC(NCCCCCCNC2CC(C)(C)NC(C)(C)C2)CC(C)(C)N1`, the activation in experiment [1] is 5.33%. Further, the compound was classed as inactive in experiment [2].

In the case of `N#Cc1ccccc1`, the activation in experiment [1] is -3.25%. In addition, the outcome in experiment [2] was inactive.

For `CC(C)(C)c1cccc(C(C)(C)C)c1O`, the activation in experiment [1] was -3.57%. The call in experiment [2] was inactive.

`CCCCCCCC[Si](Cl)(Cl)Cl`: the activation in experiment [1] was 0.799%. In addition, the call in experiment [2] was inactive.

Turning to `CC(=O)OC(C(=O)c1ccccc1)c1ccccc1` (stereo unspecified), the activation in experiment [1] was -3.38%. The compound was classed as inactive in experiment [2].

For `Nc1c(Cl)cc(Cl)cc1Cl`, in experiment [1], the activation is 0.611%. Further, the call in experiment [2] was inactive.

Take `Cc1ccc(N=Nc2c(O)ccc3ccccc23)c([N+](=O)[O-])c1`: the activation in experiment [1] was -0.458%. Also, the compound was called inactive in experiment [2].

Values taken from PubChem BioAssay (NCATS).
